The entries come from a sample that favours hits as a whole.
Dicer processing = blocks human Dicer maturation of pre-miR-21. cat-ELCCA pre-miR-21 Dicer processing, chemiluminescence; hits give high values. Q9UPY3. 47,000 compounds, 6% hits. z-score at 25 µM; in the data active = z-score above about 3, passing the limit was not always enough;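 also: plate controls were vehicle for no effect and no enzyme for full effect; higher signal means more uncleaved substrate so more Dicer inhibition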
* marks the source's active call; other numbers are inactive results.

SMILES | Dicer processing
Cc1cc(C)n(CC(=O)Nc2ccc(Br)cc2)c(=O)n1 | -0.05
C=CCOc1ccc(C2c3c(oc4ccc(F)cc4c3=O)C(=O)N2CCOC)cc1OC (stereo not given) | -0.73
COCCNC(=O)CSc1nc(N)c2c3c(sc2n1)CCCC3 | -0.14
O=C(O)c1cnn2c1NC(c1ccc(Br)cc1)CC2C(F)(F)F (stereo not given) | 2.57
c1csc(CNc2nc3ccccc3n2CCN2CCCCC2)c1 | -0.42
C=CCN1C(=O)C(O)(CC(=O)c2cc(OC)ccc2OC)c2cc(Br)ccc21 (stereo not given) | 3.54*
COc1ccc(C2CC(=O)C3=C(C2)Nc2ccccc2NC3c2cccc(O)c2)cc1OC (stereo not given) | 3.52*
COc1cc(C2C(C(=O)OC(C)C)=C(C)NC3=C2C(=O)CC(C)(C)C3)cc(Cl)c1O (stereo not given) | -0.64
CCOC(=O)CSC1=C(C#N)C(c2ccc(Br)cc2)CC(=O)N1 (stereo not given) | -0.16
COc1ccc(N2C(=O)C3CC=C(Cl)CC3C2=O)cc1 (stereo not given) | -0.6
C/C(N)=N/C(=S)Nc1ccc(Cl)cc1 | 1.85
CN(C)CCCN1c2ccccc2CCc2ccc(Cl)cc21 | 24.9
Cc1cccnc1NC(=S)Nc1cccc(C(F)(F)F)c1 | -0.53
COC(=O)c1cc2c(s1)-c1cc(Cl)ccc1SC2 | -0.08
CCCN1C(=O)C2(/C(=C(/O)c3ccc(C)cc3)C(=O)C(=O)N2CCCN(C)C)c2ccccc21 (stereo not given) | 0.61
S=c1[nH]nc(Cc2ccccc2)n1C1CCCCC1 | 0.77
Nc1nc2nc(-c3cccc(Br)c3)cc(C(F)(F)F)n2n1 | 4.87*
O=C1c2ccccc2C(=O)N1CN(Cc1ccc2c(c1)OCO2)CN1C(=O)c2ccccc2C1=O | -1.18
Nc1nnc(SCc2ccccc2Cl)s1 | 11.1*
COc1ccc(-c2cc(C(F)(F)F)n3nc(N)nc3n2)cc1OC | 5.47*
CCOC(=O)Nc1ccc2c(c1)N(C(=O)N1CCN(C)CC1)c1ccccc1CC2 | 1.16
O=C(c1ccc(Cl)cc1)C(Sc1ccc(Cl)cc1)c1ccccc1 (stereo not given) | -1.01
O=C1C=C(NCCc2ccccc2)CC(c2ccco2)C1 (stereo not given) | 5.65*
C=CCOC(=O)C1=C(C)NC2=C(C(=O)CCC2)C1c1ccccc1OCCC (stereo not given) | -0.83
N#Cc1c(SCc2ccc(Cl)cc2)nsc1Nc1ccc(Cl)cc1 | 3.04*
SMILES | Dicer processing
CC(C)(C)NNC(=S)Nc1cc(Cl)ccc1Cl | 2.06
N#Cc1c(-c2ccc(F)cc2)c2c([nH]c1=O)-c1ccccc1CC2 | 0.96
N#C/C(=C\c1c(Cl)cccc1Cl)S(=O)(=O)c1cccs1 | -0.95
COc1ccc(-c2nc(C#N)c(NCc3ccco3)o2)cc1 | -1.14
Fc1c(CSC2=NCCN2)cccc1CSC1=NCCN1 | -3.54
CCCN1C(=O)C2(/C(=C(/O)c3ccc(Cl)cc3)C(=O)C(=O)N2CCOC)c2ccccc21 (stereo not given) | -1.62
CN(/N=C/Cc1nnnn1-c1ccc(Cl)cc1)c1ccccc1 | -1.15
CCCCC(C(=O)O)N1C(=O)C2C3c4ccccc4C(c4ccccc43)C2C1=O (stereo not given) | 3.52*
CN(CCCN1c2ccccc2CCc2ccccc21)CC(=O)c1ccc(Cl)cc1 | -0.11
CCOC(=O)C1=C(C)NC2=C(C(=O)CC(C)(C)C2)C1c1ccc(F)cc1 (stereo not given) | 0.51
O=C1CC(NCCc2c[nH]c3ccccc23)C(=O)N1c1cccc(Cl)c1 (stereo not given) | 0.63
O=C(CSc1ncc(Sc2ncccn2)c(-c2ccc(Cl)cc2)n1)c1ccc(Cl)cc1 | -1.2
CCN(CCS(=O)(=O)c1ccc(Cl)cc1)C(=S)Nc1ccc(Cl)c(Cl)c1 | -2.62
CCOC(=O)N1CCN(CC(O)COc2cc(C)cc(C)c2)CC1 (stereo not given) | 2.63
CCCCC(=O)N(c1ccc2oc(=O)sc2c1)S(=O)(=O)c1ccc(C(=O)O)cc1 | -1.11
CN1CCN(C(=O)c2cnn3c2NC(c2ccc(Br)cc2)CC3C(F)(F)F)CC1 (stereo not given) | 4.68*
O=C1CCCc2c1ccc1c3c(ccc21)C(=O)CCC3 | -0.13
Cc1cccn2cc(-c3cccc(S(=O)(=O)N4CC(C)CC(C)C4)c3)nc12 (stereo not given) | 0.16
COc1ccc(C2SCCN2S(=O)(=O)c2cccc(C)c2)cc1OC (stereo not given) | 0.87
COc1ccc(-c2cn3cccc(C)c3n2)cc1 | 0.29
CCSCCOC(=O)C1=C(C)NC2=C(C(=O)CCC2)C1c1ccc(CC)cc1 (stereo not given) | 2.54
O=C1OC(c2cccnc2Oc2ccc(Cl)cc2)=N/C1=C\c1ccc(Cl)cc1 | -0.82
O=C(Nc1ccccc1C(F)(F)F)N1CCCN(c2ncccc2C(F)(F)F)CC1 | -0.45
CCOc1ccc(-c2nc3cc(N)ccc3o2)cc1 | 1.51
Cc1nc(C)c(-c2cnc(NS(=O)(=O)c3ccc(Cl)cc3)nc2)s1 | -0.01
SMILES | Dicer processing
O=C(c1nn2c(c1Cl)NC(c1ccco1)CC2C(F)(F)F)N1CCN(c2ccccc2)CC1 (stereo not given) | 5.3*
O=C(COc1cc(C(F)(F)F)nc2ccccc12)Nc1ccc2c(c1)OCO2 | 0.55
COc1ccc(C2NC(=O)NC2=O)cc1 (stereo not given) | 1.07
N#Cc1nc(-c2ccccc2)oc1NCc1ccccc1 | 6.36*
C=CCn1c(=O)c(C(=O)Nc2cccc(O)c2)c(O)c2ccccc21 | 11.3*
COC(=O)c1ccc2nc(C)c(C)nc2c1 | 2.43
O=C(Nc1ccc2oc(-c3cccc(Cl)c3)nc2c1)c1ccc([N+](=O)[O-])o1 | 7.04
Cc1c(C)c(C)c(S(=O)(=O)Nc2ccc(Cl)cc2Cl)c(C)c1C | -0.12

Screens as filed in PubChem BioAssay.
